# Source: PubChem BioAssay AID504850 (National Center for Advancing Translational Sciences (NCATS), 2011)
# Among all 2,300 compounds or so, about 1,200 (52%) were called active. Roughly 34% stayed inconclusive and do not appear here. Calls come from the whole dose curve; as a rule, active = well fitted inhibition curve with a large enough effect; inconclusive = small, poorly fitted or top-dose-only effect, or effect the other way; inactive = no such curve, though single readings can be large or run the other way. The set was probably picked from earlier hits. The list shows a part of the results.
# Test: Confirmation screen for delayed death inhibitors of the malarial parasite plastid, 48 hour incubation; note: nearly all actives have a fitted effect of over 65% in size
# Conditions: P. falciparum-infected erythrocytes, luciferase growth; series mostly up to 28.7 µM; activity change, negative = inhibition: at the top concentration
# Procedure, shortened: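 Single-generation (48 h, 37 C) exposure of integrated firefly luciferase-reporter P. falciparum in red cells, 0.1% parasitemia at 2% hematocrit, Albumax-supplemented RPMI. Falling luciferase signal marks parasite growth inhibition.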
# % is set by controls: 0 for no effect and ±100 for the full control effect; potency is the fitted concentration of half-maximal effect.
SMILES,Potency,"activity change, negative = inhibition"
CCCCc1nc2cc(C(=O)N3CCN(c4nc(C)cnc4C)CC3)ccc2o1,12.6 µM (active),
CC(C)N(c1ccccc1)c1ccc(NC(=O)CCl)cc1,11.2 µM (active),
COc1cccc2cc(C(=O)NCc3ccc(Cl)cc3)c(=N)oc12,,-13.6% (inactive)
Cc1[nH]c(=O)[nH]c(=O)c1S(=O)(=O)N1CCCC(C(=O)N2CCN(c3cccc(C(F)(F)F)c3)CC2)C1 (stereo not drawn),12.6 µM (active),
Cn1nnnc1Sc1ncnc2scc(-c3ccsc3)c12,4.47 µM (active),
COc1ccc(OC)c(CNC(=O)c2ccc(C)c(NC(=O)C3=C(C)OCCS3)c2)c1,12.6 µM (active),
CN(C)S(=O)(=O)c1ccc(Cl)c(NC(=O)CN2C(=O)NC(C)(C3CC3)C2=O)c1 (stereo not drawn),14.1 µM (active),
CC(C)(C)OC(=O)NCCCCCNC(=O)c1[nH]cnc1C(=O)Nc1nccs1,10 µM (active),
COc1ccc(CN2CCN(Cc3cc4ccccc4o3)CC2CCO)cc1C (stereo not drawn),14.1 µM (active),
Cc1occc1C(=O)NC1CCCN(Cc2ccc(CC(C)C)cc2)C1 (stereo not drawn),14.1 µM (active),
O=C(O)CCn1c(-c2ccccc2)cc2c1CCCC2=O,,-9.21% (inactive)
O=C(C[n+]1cccc(CNC(=O)c2ccc(OC(F)F)cc2)c1)Nc1ccc(SC(F)F)cc1,5.62 µM (active),
O=[N+]([O-])c1ccc(CNC2CCCc3ccccc32)cc1 (stereo not drawn),,-49.5% (inactive)
O=C(Nc1ccc(Cl)cc1)c1ccc(CN2CCc3ccccc3C2)cc1,14.1 µM (active),
CCOC(=O)C(=Cc1ccc(Br)cc1)C(=O)OCC,10 µM (active),
CSc1c(CC(=O)Nc2ccccc2)n(C)c2ccccc12,8.91 µM (active),
Cc1ccc(SCC(=O)Nc2ccccc2C(=O)O)cc1,,8.96% (inactive)
Cc1ccc(NC(=O)CSc2nc3ccccc3c(=O)n2CCCN2CCCCC2)cc1Cl,7.94 µM (active),
CCc1ccccc1Nc1nc(N)nc(COC(=O)CCC(=O)c2ccc(F)cc2)n1,8.91 µM (active),
CN(C)c1ccc(NC(=S)NC23CC4CC(CC(C4)C2)C3)cc1,12.6 µM (active),
CS(=O)(=O)c1ccc(-c2nnc(NC(=O)c3ccc(S(=O)(=O)N4CCCC4)cc3)o2)cc1,14.1 µM (active),
COc1cccc(/C=C2\SC(=O)N(CCC(=O)NC3CCS(=O)(=O)C3)C2=O)c1 (stereo not drawn),,-17.6% (inactive)
Cc1oc(=O)c(NC(=O)c2ccc(Cl)cc2)cc1C(=O)c1ccccc1,,-5.78% (inactive)
Cn1nc([N+](=O)[O-])nc1Sc1nnc(-c2ccccc2)o1,11.2 µM (active),

SMILES,Potency,"activity change, negative = inhibition"
CCOc1cccc2sc(NC(=O)CCS(=O)(=O)c3ccccc3)nc12,11.2 µM (active),
O=C(/C=C/c1cccs1)Nc1sc2c(c1C(=O)O)CCCC2,,-4.46% (inactive)
Cc1ccc(NC(=O)c2cc(S(=O)(=O)N3CCc4ccccc43)cn2C)cc1,11.2 µM (active),
Cc1c(NC(=O)C(C)Sc2nccn2C)c(=O)n(-c2ccccc2)n1C (stereo not drawn),,-5.16% (inactive)
CCN(CC)CCn1c2c(c(SCC(=O)Nc3nc4ccccc4s3)nc1=O)CCCC2,7.08 µM (active),
O=C(c1cccs1)N1N=C(c2ccccc2)CC1c1ccccc1O (stereo not drawn),3.55 µM (active),
CCN(CC)C(=O)C1CCCN(C(=O)c2cc(COc3ccc4ncccc4c3)on2)C1 (stereo not drawn),11.2 µM (active),
CCOC(=O)C(=Cc1ccc(-n2cncn2)cc1)C(=O)OCC,15.8 µM (active),
Cc1ccc(C)c(N(CC(=O)Nc2cc(Cl)ccc2Oc2ccccc2)S(C)(=O)=O)c1,11.2 µM (active),
COc1ccccc1CN1CCCC(CN(CCN(C)C)C(=O)c2ccc(C)cc2)C1 (stereo not drawn),15.8 µM (active),
Cc1ccc(NC(=O)c2cc(C(C)(C)C)nn2Cc2ccccc2)cc1,11.2 µM (active),
CN(C)S(=O)(=O)N1CCN(c2ccnc3cc(Cl)ccc23)CC1,12.6 µM (active),
O=C(CCc1ccccc1)NNC(=O)c1ccccn1,7.94 µM (active),
Cc1cc(OCC(=O)N[C@@H](CSCc2ccccc2)C(=O)O)c2c(C)c(C)c(=O)oc2c1,14.1 µM (active),
COc1ccc(NC(=O)CCCn2nc(C)c3c(C)n(-c4ccccc4)nc3c2=O)cc1,11.2 µM (active),
COCCNC(=O)CCCCCN1C(=O)CCC1=O,,-8.65% (inactive)
Cc1cccc(CN2C(=O)c3ccccc3S(=O)(=O)c3ccc(C(=O)NCCCN4CCCC4)cc32)c1,3.98 µM (active),
COc1cc(/C=C/C(=O)OCC(=O)Nc2c(C)n(C)n(-c3ccccc3)c2=O)cc(OC)c1OC,,-10.5% (inactive)
COc1cc(NCc2ccc3nc(N)nc(N)c3c2C)cc(OC)c1OC,0.316 µM (active),
Clc1ccc(-c2c[n+](Cc3ccc(Cl)cc3Cl)c3n2CCCCC3)cc1,1.26 µM (active),
CC1(C)CC(=O)C2=C(C1)OC1=C(C(=O)CC(C)(C)C1)C2c1ccc(O)cc1O,7.08 µM (active),
O=C(Nc1ccccc1)C1=C[C@@H](C2CCCCC2)C[C@@H](OCc2ccc(CO)cc2)O1,11.2 µM (active),
C/C1=C\CCC2C(/C=C(\C)CC1)OC(=O)C2CN1CCCCC1 (stereo not drawn),12.6 µM (active),
Cc1cc2[nH]c(=O)c(=O)[nH]c2cc1S(=O)(=O)NC1CCCCC1C (stereo not drawn),,-18% (inactive)

SMILES,Potency,"activity change, negative = inhibition"
Cc1ccc(-n2c(SCC(=O)Nc3ncc(Cl)cc3Cl)nc3ccccc32)cc1,11.2 µM (active),
Cc1ccc(NC(=O)c2ccc(Nc3c([N+](=O)[O-])cc([N+](=O)[O-])cc3[N+](=O)[O-])cc2)cc1,3.16 µM (active),
COc1ccc(-c2cc(C)no2)cc1S(=O)(=O)Nc1cccc(CN2CCCC2)c1,14.1 µM (active),
COc1ccccc1C(=O)Nc1ccc2nc3n(c(=O)c2c1)CCCC3,11.2 µM (active),
O=C(NC1CCCCC1)c1ccc(CS(=O)Cc2ccccc2Cl)o1 (stereo not drawn),12.6 µM (active),
O=C(CCl)NCCN1C(=O)S/C(=C\c2cccnc2)C1=O,7.94 µM (active),
CCn1c2ccccc2c2cc(/C=N/n3cn[nH]c3=S)ccc21,12.6 µM (active),
COc1ccccc1-n1nnnc1S(=O)(=O)Cc1ccc(Cl)cc1,12.6 µM (active),
Cc1cccc(C2Nc3ccccc3C(=O)N2c2ccccc2)n1 (stereo not drawn),,-25.3% (inactive)
CC1(C)Cc2c(ccc3ccccc23)C(c2cc3ccccc3oc2=O)=N1,12.6 µM (active),
COc1ccc(C(=O)NCC(=O)N/N=C(C)\C=C\c2ccccc2)cc1OC,,-5.66% (inactive)
O=[N+]([O-])c1ccc(C[n+]2cccc3c4ccccc4ccc32)cc1,0.398 µM (active),
COc1cccc(NC(=O)CSc2nc3n[nH]c(C)c3c(=N)n2-c2cccc(OC)c2)c1,7.94 µM (active),
O=C(C[C@H]1C(=O)N(Cc2ccccc2)C[C@@H]1Cc1ccccc1)Nc1ccccc1,11.2 µM (active),
CC(=O)Nc1ccc(Nc2nnc(-c3ccc(C)c(S(=O)(=O)NCC4CCCO4)c3)c3ccccc23)cc1 (stereo not drawn),,-0.717% (inactive)
COc1ccc2c(C)c(CCC(=O)NC3CC3)c(=O)oc2c1C,3.98 µM (active),
Cc1oc(/C=N/NS(=O)(=O)c2ccccc2)cc1Br,,0.292% (inactive)
CC(C)c1ccc(NC(=O)c2cc(S(=O)(=O)N3CCCC3)c[nH]2)cc1,12.6 µM (active),
CSc1ccc(/C=C/C(=O)c2ccc(NC(=O)C(C)C)cc2)cc1,15.8 µM (active),
O=[N+]([O-])c1cncc([N+](=O)[O-])c1Nc1cccc(O)c1,12.6 µM (active),
C(=C\c1nc(N2CCCCCC2)c2ccccc2n1)/c1ccccc1,6.31 µM (active),
O=C(CCN1CCN(c2ccc(F)cc2)CC1)Nc1ccccc1F,,-14.3% (inactive)
COc1ccc(CN(CCC(c2ccccc2)c2ccco2)C(=O)c2ccco2)cc1 (stereo not drawn),10 µM (active),
N#CCc1nc(C(c2ccccc2)c2ccccc2)no1,7.94 µM (active),

SMILES,Potency,"activity change, negative = inhibition"
O=C(O)CCNS(=O)(=O)c1cccc(Br)c1,,-11.5% (inactive)
Nc1nc(CCl)nc(N(c2ccccc2)c2ccccc2)n1,8.91 µM (active),
O=C(Nc1nc(-c2ccccn2)cs1)C1COc2ccccc2O1 (stereo not drawn),6.31 µM (active),
CCOC(=O)c1c(-c2ccc(F)cc2)csc1NC(=O)c1c(-c2ccccc2)noc1C,8.91 µM (active),
COc1cccc(CN(C)CC2CCCN(CCc3ccc(Cl)cc3)C2)c1OC (stereo not drawn),10 µM (active),
CCCc1cc(NCc2ccccn2)n2nc(C)c(-c3ccccc3)c2n1,5.62 µM (active),
O=C(c1ccco1)N1CCN(C(=O)C2CCCc3c2[nH]c2ccc(Cl)cc32)CC1 (stereo not drawn),14.1 µM (active),
COc1ccccc1N1CCN(C(=O)c2noc(C(C)C)c2[N+](=O)[O-])CC1,10 µM (active),
CN1C(=O)C(C)(C)c2cc(S(=O)(=O)NCC3CCC(C(=O)NCc4ccc(F)cc4)CC3)ccc21 (stereo not drawn),15.8 µM (active),
CCOc1ccccc1C(=O)NCC(=O)NCCc1ccc(S(N)(=O)=O)cc1,,-5.73% (inactive)
Cc1ccc(Cc2cnc(N3C(=N)SC(C)C3=O)s2)cc1 (stereo not drawn),,-30% (inactive)
CC(=O)/C(C#N)=C1\NC(=O)C(Cc2ccc(F)cc2)S1 (stereo not drawn),10 µM (active),
COc1cccc(CNC(=O)c2cc3oc4ccccc4c3n2C)c1OC,,4.7% (inactive)
Cc1nnnn1/C(=C\c1ccccc1)C(=O)OCC(=O)N1CC2(C)CC1CC(C)(C)C2 (stereo not drawn),12.6 µM (active),
CC(C)C[C@@H](NC(=O)[C@H](Cc1ccccc1)NC(=O)c1cnccn1)B(O)O,0.178 µM (active),
CCN(CC)S(=O)(=O)c1cc(NC(=O)C(C)OC(=O)c2[nH]c(C)c(C(C)=O)c2C)ccc1C (stereo not drawn),4.47 µM (active),
O=C(Cc1n[nH]c(=O)c2ccccc12)OCc1c(Cl)cccc1Cl,,24.5% (inactive)
Cc1ccc(S(=O)(=O)C2(C(=O)N3CCCCCC3)CC2)cc1,,-19.3% (inactive)
COc1ccc(CNS(=O)(=O)c2ccc3c(c2)N(C(C)=O)CC(C)S3)cc1 (stereo not drawn),12.6 µM (active),
COc1cccc(-c2sc3ccc(OC)cc3c2-c2cc(F)cc(OC)c2)c1,11.2 µM (active),
CCOc1ccc2c(c1)OC(c1ccccc1)(C(F)(F)F)NC2=O (stereo not drawn),2 µM (active),
